Source: PubChem BioAssay
Records with an inconclusive call do not appear. The source made the active and inactive calls.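 The calls were made as follows, unless noted: active = binding below the plate cutoff, the plate median minus 3 SD, with a reading above zero; inconclusive = below the plate cutoff but reading exactly zero; inactive = the rest.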

Experiments:
[1] = rapamycin-like changes in RPL19A-GFP expression – cell-based, S. cerevisiae, multiplex flow cytometry, primary screen (AID 1862; in the data active = percent of DMSO control GFP below about 86%;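 also: lower values mimic rapamycin by blocking the RPL19A rise seen in DMSO cells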); settings: S. cerevisiae RPL19A-GFP strain, flow cytometry fluorescence, 3 h; at 10 µM; stronger effect = lower value
[2] = TOR pathway GLN3 branch reporter MEP2-GFP changes – S. cerevisiae, multiplex flow cytometry, primary screen (AID 1867;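 active = GFP response, as percent of the DMSO control, above the screen-wide mean plus 3 SD, about 139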;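 also: median GFP channel fluorescence of barcode-gated MEP2-GFP cells measured by flow cytometry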); settings: S. cerevisiae MEP2-GFP strain, 3 h, at 10 µM, stronger effect = higher value, 100% means same as DMSO wells
[3] = TOR pathway RTG branch CIT2 reporter changes – S. cerevisiae, GFP fusion, multiplex flow cytometry, primary screen (AID 1870;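 active = percent response above a set limit, the screen-wide mean plus 3 SD, cut at about 130% in these data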;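 also: barcoded CIT2-GFP strain pooled with four other GFP strains with rapamycin as positive control; median GFP fluorescence per well over plate mean of DMSO wells so 100% = DMSO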); settings: S. cerevisiae CIT2-GFP expression, 3 h, at 10 µM, stronger effect = higher value
[4] = TOR pathway LAP4-GFP level changes – S. cerevisiae, multiplex flow cytometry, primary screen (AID 1873;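 active = GFP signal, as percent of the solvent control, above the screen mean plus 3 SD, about 149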); settings: S. cerevisiae LAP4-GFP expression, 3 h, at 10 µM, stronger effect = higher value
[5] = yeast AGP1-GFP level changes, GLN3 branch – cell-based, multiplex flow cytometry, S. cerevisiae, primary screen (AID 1887;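 active = GFP signal above the screen-wide mean plus 3 SD, that is over about 124.5% of the solvent control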;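 also: AGP1-GFP fusion strain of S. cerevisiae within a five-strain barcoded multiplex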); settings: 3 h, at 10 µM, stronger effect = higher value
[6] = reduced mouse 2C T cell binding to pMHC/ICAM-1 vesicles – MLPCN validation set, flow cytometry, LFA-1/ICAM-1 modulator project, pilot screen (AID 2523;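 active = response below a set limit, under 55% cells CD8-positive and vesicle-bound, and CD8 cells' 90th-percentile brightness under 279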;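 as to vesicle binding response: mean PE anti-B7-1 fluorescence of CD8+ cells relative to row control; 100% = QL9-loaded vesicles with DMSO vehicle in the same plate row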); settings: 2C mouse CD8+ T cells, at 7 µM, stronger effect = lower value; double positive events: measured here: CD8+/vesicle+ event percentage
[7] = molecular target: Integrin beta-1 (Homo sapiens) + Integrin alpha-4 (Homo sapiens) (UniProt P13612+P05556); test: alpha4beta1 integrin LIBS antibody binding reduction – U937 cells, HUTS-21 mAb, flow cytometry, validation set, VLA-4 allosteric modulator project, pilot screen (AID 2674;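 active = inhibition above 50%, about 3 SD of the validation set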;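 also: antibody binding induced by the VLA-4 ligand LDV present at three times its Kd; 0% = LDV ligand with antibody and no compound and 100% = antibody without LDV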); settings: HUTS-21 LIBS mAb binding, at 6.7 µM, stronger effect = higher value, binding induced by LDV ligand
[8] = calorie-restriction mimetic ROS inhibitors, yeast – validation compound set, pilot screen (AID 2706;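 active = superoxide response below 65% of plate, a cut near 3 SD across the whole screen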;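 also: yeast exposed to compound for one week at 30 degrees C before staining; 100% = mean of all compound wells on the same plate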); settings: S. cerevisiae aging, superoxide DHE fluorescence; at 10 µM, stronger effect = lower value
[9] = molecular target: Beta-adrenergic receptor kinase 1 (Homo sapiens) (UniProt P25098); test: GRK2 binders displacing RNA aptamer, biochemical, validation, human GRK2, bead flow cytometry (AID 488806;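 active = aptamer binding inhibition above 30%, about 3 SD of noise from non-fluorescent compounds; inactive = inhibition at or below 30%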); settings: bead-bound GRK2, FAM-aptamer displacement, at 10 µM, stronger effect = higher value
[10] = molecular target: AP-2 complex subunit beta (Homo sapiens) (UniProt P63010); test: beta-arrestin/AP2 interaction blockers – biochemical, validation set, GST-AP2 beads, flow cytometry, pilot screen (AID 504541;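 active = inhibition above 54%, about 3 SD of non-fluorescent compounds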;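 also: AP2 carries R879A mutation and is captured from E. coli lysate; bead-bound FITC arrestin peptide fluorescence measuring arrestin peptide binding to AP2; 0% = DMSO wells and 100% = excess unlabeled arrestin peptide control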); settings: FITC arrestin peptide, at 10 µM, stronger effect = higher value, AP2 beta2 appendage fragment, R879A mutant
[11] = cytosolic pH regulators acting via V-ATPase – S. cerevisiae, pHLuorin, HTS validation (AID 504600; in the data active = response above about 15%;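 also: plate controls were DMSO for no effect and reference compound for full effect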); settings: V-ATPase proton transport, at 10 µM, stronger effect = higher value
[12] = system: anti-desmoglein-3 scFv antibody binding to human DSG3; test: blockers of pathogenic pemphigus antibody–desmoglein-3 binding – biochemical, validation compound set, bead-based, flow cytometry, pilot screen (AID 588368); settings: Protein G beads, DSG3-Fc, scFv-GFP binding, at 10 µM, stronger effect = lower value;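 also: signal is the median channel fluorescence of bead-bound GFP antibody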
[13] = Nile Red efflux blockade in pump-expressing yeast – validation compound set, multiplex, phenotypic, pilot screen (AID 588506;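 active = efflux inhibition above 0.42, the validation set average plus 4 SD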;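 also: Nile Red retained in cells so higher fluorescence means more efflux inhibition; 0 = negative control wells and 1 = enniatin B 25 µM full block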); settings: S. cerevisiae pump-expressing triplex, Nile Red efflux flow cytometry; at 10 µM; stronger effect = higher value; the pumps come from Candida albicans
[14] = molecular target: ATP-binding cassette sub-family B member 6 (Homo sapiens) (UniProt Q9NP58); test: blockers of ABCB6-driven porphyrin uptake – K562-ABCB6 cells, flow cytometry, validation set, pilot screen (AID 588550;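 active = inhibition above the screen-wide mean plus 3 SD, about 51%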;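 also: 0% = DMSO wells and 100% = benzethonium chloride 70 µM positive control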); settings: K562-ABCB6 porphyrin accumulation, 1 h, at 10 µM, stronger effect = higher value
[15] = AML differentiation inducers, ER-HoxA9 marrow cells – cell-based, GFP/MAC1 double positive, flow cytometry, validation set, primary screen (AID 588685;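 active = differentiation response of at least 50%, scaled between solvent and reference control, from cells with both markers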;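 also: compound exposure lasts four days before antibody staining and flow analysis; 0% = DMSO wells and 100% = 5 µM fulvestrant positive control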); settings: stronger effect = higher value, normalized: vehicle 0, fulvestrant 100
[16] = molecular target: Beta-2 adrenergic receptor (Homo sapiens) (UniProt P07550); test: agonist-induced loss of surface beta2AR – cell-based, FAP fluorogen, flow cytometry, validation set, pilot screen (AID 504459;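 active = percent response above 42, roughly 3 SD of non-fluorescent test compounds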;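 also: agonist-driven loss of surface beta2AR via internalization measured by FAP dye flow cytometry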); settings: Am2.2-beta2AR cells, at 10 µM, stronger effect = higher value
Sequence of Beta-2 adrenergic receptor (Homo sapiens) (P07550 whole entry, looked up): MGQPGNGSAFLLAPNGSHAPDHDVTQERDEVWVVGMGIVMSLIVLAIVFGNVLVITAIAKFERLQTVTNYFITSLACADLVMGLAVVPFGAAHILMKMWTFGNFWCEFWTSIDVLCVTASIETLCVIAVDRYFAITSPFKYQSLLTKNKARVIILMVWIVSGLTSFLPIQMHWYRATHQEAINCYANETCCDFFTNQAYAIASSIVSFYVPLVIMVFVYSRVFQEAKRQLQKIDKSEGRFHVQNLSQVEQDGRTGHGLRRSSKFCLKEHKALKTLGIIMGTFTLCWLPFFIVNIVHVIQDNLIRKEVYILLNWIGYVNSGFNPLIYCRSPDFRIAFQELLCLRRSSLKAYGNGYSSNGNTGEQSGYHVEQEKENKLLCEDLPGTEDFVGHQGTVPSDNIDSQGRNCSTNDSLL

Sequence of ATP-binding cassette sub-family B member 6 (Homo sapiens) (Q9NP58 whole entry, looked up): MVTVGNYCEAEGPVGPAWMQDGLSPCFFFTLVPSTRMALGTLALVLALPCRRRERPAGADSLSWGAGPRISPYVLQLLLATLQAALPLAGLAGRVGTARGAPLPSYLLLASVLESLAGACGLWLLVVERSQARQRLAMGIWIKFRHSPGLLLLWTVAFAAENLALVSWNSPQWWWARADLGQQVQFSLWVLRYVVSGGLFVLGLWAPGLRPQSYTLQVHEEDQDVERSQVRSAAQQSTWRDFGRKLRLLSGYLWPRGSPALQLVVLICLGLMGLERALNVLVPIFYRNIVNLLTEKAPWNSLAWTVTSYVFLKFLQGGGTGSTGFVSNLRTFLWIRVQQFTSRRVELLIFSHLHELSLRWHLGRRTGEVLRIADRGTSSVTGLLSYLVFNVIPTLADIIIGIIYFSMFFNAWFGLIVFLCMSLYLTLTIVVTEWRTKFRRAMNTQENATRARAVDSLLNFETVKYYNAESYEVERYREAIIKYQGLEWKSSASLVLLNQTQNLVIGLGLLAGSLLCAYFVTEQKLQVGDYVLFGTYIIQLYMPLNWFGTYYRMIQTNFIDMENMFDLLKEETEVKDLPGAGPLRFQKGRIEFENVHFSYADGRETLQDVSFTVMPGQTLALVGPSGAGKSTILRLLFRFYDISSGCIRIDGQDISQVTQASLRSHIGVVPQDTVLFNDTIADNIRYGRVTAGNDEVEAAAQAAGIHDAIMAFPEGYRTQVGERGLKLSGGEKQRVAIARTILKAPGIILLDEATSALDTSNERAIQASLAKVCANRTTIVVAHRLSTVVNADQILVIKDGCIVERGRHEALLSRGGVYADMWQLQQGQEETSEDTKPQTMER
Sequence of Beta-adrenergic receptor kinase 1 (Homo sapiens) (P25098 whole entry, looked up): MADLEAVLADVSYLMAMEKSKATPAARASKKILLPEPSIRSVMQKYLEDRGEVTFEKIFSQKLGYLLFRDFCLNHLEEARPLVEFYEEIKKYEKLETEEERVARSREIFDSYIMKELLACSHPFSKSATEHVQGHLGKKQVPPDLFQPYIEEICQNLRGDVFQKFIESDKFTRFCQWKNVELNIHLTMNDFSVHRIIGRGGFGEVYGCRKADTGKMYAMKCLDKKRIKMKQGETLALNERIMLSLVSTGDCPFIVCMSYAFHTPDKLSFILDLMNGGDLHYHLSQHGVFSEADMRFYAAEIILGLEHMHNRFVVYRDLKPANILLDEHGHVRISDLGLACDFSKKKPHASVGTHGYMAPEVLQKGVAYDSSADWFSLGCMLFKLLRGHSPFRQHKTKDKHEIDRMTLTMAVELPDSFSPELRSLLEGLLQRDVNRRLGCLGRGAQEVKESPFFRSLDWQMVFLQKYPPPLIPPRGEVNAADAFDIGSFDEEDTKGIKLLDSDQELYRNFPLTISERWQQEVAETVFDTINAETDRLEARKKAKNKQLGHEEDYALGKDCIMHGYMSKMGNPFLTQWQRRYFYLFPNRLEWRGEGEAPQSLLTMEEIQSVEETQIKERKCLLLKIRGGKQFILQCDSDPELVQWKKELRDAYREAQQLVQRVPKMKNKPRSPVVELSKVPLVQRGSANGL
Sequence of AP-2 complex subunit beta (Homo sapiens) (P63010 whole entry, looked up, the tested form may be a part, one chain of several): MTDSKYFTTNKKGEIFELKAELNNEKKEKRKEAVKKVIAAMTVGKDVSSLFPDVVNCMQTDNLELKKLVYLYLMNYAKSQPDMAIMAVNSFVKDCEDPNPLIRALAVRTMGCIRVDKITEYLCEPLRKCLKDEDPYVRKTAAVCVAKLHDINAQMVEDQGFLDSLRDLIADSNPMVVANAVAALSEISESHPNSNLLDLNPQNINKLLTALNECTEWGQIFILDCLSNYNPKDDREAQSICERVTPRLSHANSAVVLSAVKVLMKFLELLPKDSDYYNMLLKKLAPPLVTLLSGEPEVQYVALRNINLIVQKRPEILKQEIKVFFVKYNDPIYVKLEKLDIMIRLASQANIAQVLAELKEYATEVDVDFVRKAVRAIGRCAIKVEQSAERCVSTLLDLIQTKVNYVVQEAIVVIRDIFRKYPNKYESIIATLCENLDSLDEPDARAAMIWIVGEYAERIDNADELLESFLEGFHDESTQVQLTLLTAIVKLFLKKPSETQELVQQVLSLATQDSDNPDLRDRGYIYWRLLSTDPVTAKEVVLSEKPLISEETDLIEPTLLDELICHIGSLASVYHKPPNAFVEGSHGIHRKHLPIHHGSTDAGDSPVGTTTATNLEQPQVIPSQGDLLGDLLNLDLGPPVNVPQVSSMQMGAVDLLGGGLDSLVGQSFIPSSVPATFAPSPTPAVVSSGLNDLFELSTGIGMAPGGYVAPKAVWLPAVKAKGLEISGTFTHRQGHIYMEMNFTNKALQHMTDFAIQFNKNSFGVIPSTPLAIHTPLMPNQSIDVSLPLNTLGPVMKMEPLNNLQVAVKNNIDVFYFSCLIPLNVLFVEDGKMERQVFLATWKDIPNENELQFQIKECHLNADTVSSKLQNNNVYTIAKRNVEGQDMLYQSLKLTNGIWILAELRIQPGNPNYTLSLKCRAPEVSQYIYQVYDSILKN
Sequence of Integrin beta-1 (Homo sapiens) + Integrin alpha-4 (Homo sapiens) (P05556 whole entry, looked up): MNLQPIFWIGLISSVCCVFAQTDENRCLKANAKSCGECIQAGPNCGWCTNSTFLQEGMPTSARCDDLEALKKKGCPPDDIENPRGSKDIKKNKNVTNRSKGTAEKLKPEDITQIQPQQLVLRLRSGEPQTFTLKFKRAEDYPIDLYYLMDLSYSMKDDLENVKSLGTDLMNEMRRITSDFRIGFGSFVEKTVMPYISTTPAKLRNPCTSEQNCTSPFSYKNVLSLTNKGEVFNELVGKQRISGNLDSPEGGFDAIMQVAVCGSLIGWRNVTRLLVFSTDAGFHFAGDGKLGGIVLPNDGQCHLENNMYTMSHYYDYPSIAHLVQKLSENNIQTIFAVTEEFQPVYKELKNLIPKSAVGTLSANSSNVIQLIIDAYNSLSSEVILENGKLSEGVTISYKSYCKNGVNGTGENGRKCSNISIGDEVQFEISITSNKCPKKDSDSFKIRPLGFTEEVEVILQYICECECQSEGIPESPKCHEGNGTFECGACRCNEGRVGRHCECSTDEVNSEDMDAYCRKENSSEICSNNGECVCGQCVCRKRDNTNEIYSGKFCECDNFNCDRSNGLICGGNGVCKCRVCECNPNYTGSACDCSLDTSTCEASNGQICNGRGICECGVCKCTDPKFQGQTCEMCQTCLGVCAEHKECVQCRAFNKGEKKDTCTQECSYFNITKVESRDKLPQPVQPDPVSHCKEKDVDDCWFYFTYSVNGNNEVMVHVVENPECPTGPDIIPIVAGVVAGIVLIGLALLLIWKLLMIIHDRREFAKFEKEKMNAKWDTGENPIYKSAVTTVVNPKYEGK
Sequence of Integrin beta-1 (Homo sapiens) + Integrin alpha-4 (Homo sapiens) (P13612 whole entry, looked up): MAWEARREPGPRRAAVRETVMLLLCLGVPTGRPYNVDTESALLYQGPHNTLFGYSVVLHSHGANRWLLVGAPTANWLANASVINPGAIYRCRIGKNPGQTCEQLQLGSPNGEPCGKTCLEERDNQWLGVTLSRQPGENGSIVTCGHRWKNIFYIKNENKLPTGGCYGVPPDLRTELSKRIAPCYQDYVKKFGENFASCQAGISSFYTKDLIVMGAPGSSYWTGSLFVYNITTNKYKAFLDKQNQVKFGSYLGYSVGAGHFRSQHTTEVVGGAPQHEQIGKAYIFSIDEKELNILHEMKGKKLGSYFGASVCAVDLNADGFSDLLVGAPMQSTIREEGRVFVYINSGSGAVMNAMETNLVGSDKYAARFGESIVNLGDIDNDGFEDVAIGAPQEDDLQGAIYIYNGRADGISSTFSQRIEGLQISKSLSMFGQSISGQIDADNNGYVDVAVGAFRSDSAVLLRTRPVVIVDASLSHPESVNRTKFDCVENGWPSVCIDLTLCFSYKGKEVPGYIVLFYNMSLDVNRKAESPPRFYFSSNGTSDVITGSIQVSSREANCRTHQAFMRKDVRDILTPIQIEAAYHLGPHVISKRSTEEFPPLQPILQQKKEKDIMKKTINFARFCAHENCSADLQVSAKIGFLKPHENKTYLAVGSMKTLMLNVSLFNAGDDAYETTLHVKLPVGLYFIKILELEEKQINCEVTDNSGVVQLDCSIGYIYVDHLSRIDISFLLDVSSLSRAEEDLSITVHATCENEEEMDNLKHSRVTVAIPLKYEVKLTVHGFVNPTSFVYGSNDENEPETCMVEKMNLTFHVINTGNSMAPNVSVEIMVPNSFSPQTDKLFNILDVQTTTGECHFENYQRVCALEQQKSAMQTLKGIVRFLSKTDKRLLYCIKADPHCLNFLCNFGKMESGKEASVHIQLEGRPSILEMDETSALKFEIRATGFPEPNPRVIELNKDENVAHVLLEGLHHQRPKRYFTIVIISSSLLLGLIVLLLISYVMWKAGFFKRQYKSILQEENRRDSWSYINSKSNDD

SMILES: CCc1cc2c(=O)c(-c3nc4ccccc4n3C)coc2c(CN2CCN(C)CC2)c1O
- percent of DMSO control GFP [1]: 107% (inactive)
- GFP response vs DMSO [2]: 107% (inactive)
- percent response of DMSO control [3]: 110% (inactive)
- GFP response vs DMSO [4]: 101% (inactive)
- GFP response, % of DMSO [5]: 100% (inactive)
- double positive events [6]: 49.7%
- vesicle binding response [6]: 149% (inactive)
- inhibition [7]: 17.5% (inactive)
- superoxide response (% of plate) [8]: 105% (inactive)
- aptamer binding inhibition [9]: 2% (inactive)
- inhibition [10]: 2.16% (inactive)
- response [11]: 4.87% (inactive)
- binding (% of control) [12]: 102% (inactive)
- efflux inhibition (fraction of control) [13]: -0.54 (inactive)
- inhibition [14]: 7% (inactive)
- differentiation response [15]: -0.2% (inactive)

SMILES: CC1COc2c(N3CCN(C)CC3)c(F)cc3c(=O)c(C(=O)O)cn1c23 (stereo unspecified)
- percent of DMSO control GFP [1]: 92.2% (inactive)
- GFP response vs DMSO [2]: 120% (inactive)
- percent response of DMSO control [3]: 103% (inactive)
- GFP response vs DMSO [4]: 77.6% (inactive)
- GFP response, % of DMSO [5]: 90.8% (inactive)
- double positive events [6]: 64.3%
- vesicle binding response [6]: 109% (inactive)
- inhibition [7]: 11.3% (inactive)
- superoxide response (% of plate) [8]: 112% (inactive)
- aptamer binding inhibition [9]: 2% (inactive)
- response [16]: -5.81% (inactive)
- inhibition [10]: 2.93% (inactive)
- response [11]: -5.31% (inactive)
- binding (% of control) [12]: 95.4% (inactive)
- inhibition [14]: 7% (inactive)
- differentiation response [15]: -5.73% (inactive)

SMILES: CC(C)c1ccccc1OCCNC(=S)NC(=O)c1cccnc1
- percent of DMSO control GFP [1]: 98.2% (inactive)
- GFP response vs DMSO [2]: 97.4% (inactive)
- percent response of DMSO control [3]: 92% (inactive)
- GFP response vs DMSO [4]: 96.5% (inactive)
- GFP response, % of DMSO [5]: 96.3% (inactive)
- double positive events [6]: 62.4%
- vesicle binding response [6]: 185% (inactive)
- inhibition [7]: 22.8% (inactive)
- superoxide response (% of plate) [8]: 105% (inactive)
- aptamer binding inhibition [9]: -3% (inactive)
- response [16]: 4.29% (inactive)
- response [11]: -2.54% (inactive)
- binding (% of control) [12]: 99.7% (inactive)
- efflux inhibition (fraction of control) [13]: 1.3 (active)
- inhibition [14]: 3% (inactive)
- differentiation response [15]: 100% (active)

SMILES: CC1(C(=O)O)CCC(C(=O)NC2CCCCCC2)C1(C)C (stereo unspecified)
- percent of DMSO control GFP [1]: 103% (inactive)
- GFP response vs DMSO [2]: 106% (inactive)
- percent response of DMSO control [3]: 93.9% (inactive)
- GFP response vs DMSO [4]: 110% (inactive)
- GFP response, % of DMSO [5]: 100% (inactive)
- double positive events [6]: 67.7%
- vesicle binding response [6]: 157% (inactive)
- inhibition [7]: 28.3% (inactive)
- superoxide response (% of plate) [8]: 99.3% (inactive)
- aptamer binding inhibition [9]: 3% (inactive)
- response [16]: 10.4% (inactive)
- inhibition [10]: -8.9% (inactive)
- response [11]: -1.45% (inactive)
- binding (% of control) [12]: 102% (inactive)
- efflux inhibition (fraction of control) [13]: -0.54 (inactive)
- inhibition [14]: 7% (inactive)
- differentiation response [15]: -5.68% (inactive)

SMILES: COc1ccc(C(=O)/C=C/c2ccc(OC(=O)c3cc(OC)c(OC)c(OC)c3)cc2)cc1
- percent of DMSO control GFP [1]: 100% (inactive)
- GFP response vs DMSO [2]: 102% (inactive)
- percent response of DMSO control [3]: 87.3% (inactive)
- GFP response vs DMSO [4]: 114% (inactive)
- GFP response, % of DMSO [5]: 105% (inactive)
- double positive events [6]: 60.7%
- vesicle binding response [6]: 179% (inactive)
- inhibition [7]: -7.93% (inactive)
- superoxide response (% of plate) [8]: 96.7% (inactive)
- aptamer binding inhibition [9]: -2% (inactive)
- response [16]: -6.42% (inactive)
- response [11]: -3.29% (inactive)
- binding (% of control) [12]: 97.4% (inactive)
- efflux inhibition (fraction of control) [13]: 0.42 (inactive)
- inhibition [14]: 0% (inactive)
- differentiation response [15]: 20.6% (inactive)

SMILES: COc1ccc(OC)c(-c2oc3ccccc3c(=O)c2O)c1
- percent of DMSO control GFP [1]: 102% (inactive)
- GFP response vs DMSO [2]: 96.9% (inactive)
- percent response of DMSO control [3]: 96.9% (inactive)
- GFP response vs DMSO [4]: 110% (inactive)
- GFP response, % of DMSO [5]: 101% (inactive)
- double positive events [6]: 57%
- vesicle binding response [6]: 182% (inactive)
- inhibition [7]: -8.64% (inactive)
- superoxide response (% of plate) [8]: 102% (inactive)
- aptamer binding inhibition [9]: 2% (inactive)
- inhibition [10]: -1.44% (inactive)
- response [11]: 5.05% (inactive)
- binding (% of control) [12]: 97.5% (inactive)
- efflux inhibition (fraction of control) [13]: -0.01 (inactive)
- inhibition [14]: -4% (inactive)
- differentiation response [15]: -26% (inactive)

SMILES: O=C(c1ccc(F)cc1)[C@@H]1[C@@H](C(=O)c2ccccc2)[C@@]2(C(=O)Nc3ccccc32)[C@H]2c3ccccc3C=CN12
- percent of DMSO control GFP [1]: 102% (inactive)
- GFP response vs DMSO [2]: 93.8% (inactive)
- percent response of DMSO control [3]: 106% (inactive)
- GFP response vs DMSO [4]: 102% (inactive)
- GFP response, % of DMSO [5]: 102% (inactive)
- double positive events [6]: 43.2%
- vesicle binding response [6]: 172% (inactive)
- inhibition [7]: -183% (inactive)
- superoxide response (% of plate) [8]: 121% (inactive)
- aptamer binding inhibition [9]: -3% (inactive)
- inhibition [10]: -24.7% (inactive)
- response [11]: 2.83% (inactive)
- binding (% of control) [12]: 100% (inactive)
- efflux inhibition (fraction of control) [13]: 0.03 (inactive)
- inhibition [14]: 3% (inactive)
- differentiation response [15]: -19.6% (inactive)

SMILES: CC(=O)OCC(=O)[C@H]1CC[C@H]2[C@@H]3CC=C4C[C@@H](O)CC[C@]4(C)[C@H]3CC[C@]12C
- percent of DMSO control GFP [1]: 106% (inactive)
- GFP response vs DMSO [2]: 95.9% (inactive)
- percent response of DMSO control [3]: 114% (inactive)
- GFP response vs DMSO [4]: 115% (inactive)
- GFP response, % of DMSO [5]: 89.4% (inactive)
- double positive events [6]: 59.7%
- vesicle binding response [6]: 174% (inactive)
- inhibition [7]: 4.42% (inactive)
- superoxide response (% of plate) [8]: 99% (inactive)
- aptamer binding inhibition [9]: 0% (inactive)
- inhibition [10]: -2.87% (inactive)
- response [11]: 0.3% (inactive)
- binding (% of control) [12]: 101% (inactive)
- efflux inhibition (fraction of control) [13]: 0.29 (inactive)
- inhibition [14]: 6% (inactive)
- differentiation response [15]: -27.6% (inactive)

SMILES: Cn1c(=O)c2c(ncn2Cc2ccccc2)n(C)c1=O
- percent of DMSO control GFP [1]: 100% (inactive)
- GFP response vs DMSO [2]: 105% (inactive)
- percent response of DMSO control [3]: 88.6% (inactive)
- GFP response vs DMSO [4]: 103% (inactive)
- GFP response, % of DMSO [5]: 109% (inactive)
- double positive events [6]: 65.2%
- vesicle binding response [6]: 182% (inactive)
- inhibition [7]: -1.97% (inactive)
- superoxide response (% of plate) [8]: 96.4% (inactive)
- aptamer binding inhibition [9]: 0% (inactive)
- response [16]: -23% (inactive)
- response [11]: -0.4% (inactive)
- binding (% of control) [12]: 104% (inactive)
- efflux inhibition (fraction of control) [13]: 0 (inactive)
- inhibition [14]: 6% (inactive)
- differentiation response [15]: -16.8% (inactive)

SMILES: CC(=O)Nc1ccc(OS(=O)(=O)c2c(C)cc(C)cc2C)cc1
- percent of DMSO control GFP [1]: 99% (inactive)
- GFP response vs DMSO [2]: 92.8% (inactive)
- percent response of DMSO control [3]: 98.8% (inactive)
- GFP response vs DMSO [4]: 96.4% (inactive)
- GFP response, % of DMSO [5]: 86.7% (inactive)
- double positive events [6]: 47.1%
- vesicle binding response [6]: 166% (inactive)
- inhibition [7]: 10.9% (inactive)
- superoxide response (% of plate) [8]: 99.6% (inactive)
- aptamer binding inhibition [9]: -1% (inactive)
- inhibition [10]: -5.36% (inactive)
- response [11]: 0.9% (inactive)
- binding (% of control) [12]: 102% (inactive)
- efflux inhibition (fraction of control) [13]: -0.2 (inactive)
- inhibition [14]: 8% (inactive)
- differentiation response [15]: -18% (inactive)
